Test [1] can be described thus: NCI Yeast Anticancer Drug Screen. Data for the rad50 strain (AID 155).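 Note: 0% = growth of vehicle-only cultures of the same strain.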 The following applies: S. cerevisiae rad50 strain growth inhibition, active compounds read high. The procedure, abridged:
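Cells are treated with compound, grown, and their growth is then scored against vehicle-only cultures of the same repair-deficient yeast strain.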

Test [2] in a line: NCI Yeast Anticancer Drug Screen. Data for the mec2-1 strain (AID 157). Particulars: S. cerevisiae mec2-1 strain, active compounds read high. The gist of the method:
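Using mec2-1 yeast: add compound, measure growth, express inhibition versus vehicle-treated cultures.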

A short description of test [3]: NCI Yeast Anticancer Drug Screen. Data for the sgs1 mgt1 strain (AID 161).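 Note: 0% = growth of cultures given vehicle only.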 The following applies: S. cerevisiae sgs1 mgt1 strain, active compounds read high. The procedure, abridged: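 This yeast growth screen uses a strain with defined DNA-repair lesions; compound-treated growth is compared with vehicle-treated growth.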
The nature of test [4]: NCI Yeast Anticancer Drug Screen. Data for the cln2 rad14 strain (AID 165).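 Note: 0% = growth equal to vehicle treated cultures.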 Particulars: S. cerevisiae cln2 rad14 strain, active compounds read high. The procedure, abridged: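 Yeast strain cln2 rad14, bearing defects in cell cycle control and DNA repair, serves as the test system; values reflect growth inhibition compared with vehicle.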
Test [5] in a line: NCI Yeast Anticancer Drug Screen. Data for the bub3 strain (AID 167). Particulars: S. cerevisiae bub3 mutant strain, active compounds read high. The procedure, abridged:
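Part of a panel of yeast mutants defective in DNA damage repair or cell cycle regulation. Each strain is grown with compound, and inhibition is calculated relative to solvent-treated cultures.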

Test [6] is described as follows: NCI Yeast Anticancer Drug Screen. Data for the mlh1 rad18 strain (AID 175). Particulars: S. cerevisiae mlh1 rad18 strain growth inhibition, active compounds read high. The procedure, abridged: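 Steps: expose repair-defective yeast to compound; measure growth; express inhibition against vehicle-treated controls.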
The mark [7] stands for this setting: at 5.0 µM (retest, dose inferred, filed as 0.5).
The mark [8] stands for this setting: at 50.0 µM (retest, dose inferred, filed as 5.0).

This is part of a sample that, as a whole, favours compounds with a hit. Of some 79,000 tested, about 15% had one in any assay. Values without a mark were called inactive. Calls of active or inactive are those of the source. Cut-off read from the data, not from the text of the source: active = growth inhibition above about 70%; inactive = the rest.

Consider `Cc1cccc(/C=N/Nc2cc(C)nc3ccccc23)n1`, for which the growth inhibition in test [1] (setting [7]) is 1%; in test [1] (setting [8]), 2%; in test [1] (at 50.0 µM), 92.7% (active); in test [2] (setting [7]), -3%; in test [2] (setting [8]), -3%; in test [2] (at 50.0 µM), 37.8%. The growth inhibition was -2% in test [3] (setting [7]); 35% in test [3] (setting [8]); 53.6% in test [3] (at 50.0 µM); 5% in test [4] (setting [7]); 40% in test [4] (setting [8]); 53.8% in test [4] (at 50.0 µM). The growth inhibition was 2% in test [5] (setting [7]); 7% in test [5] (setting [8]); 19.7% in test [5] (at 50.0 µM); -1% in test [6] (setting [7]); 34% in test [6] (setting [8]); 46.4% in test [6] (at 50.0 µM).
For the compound `C[n+]1c(-c2ccc(/C=N/Nc3ccnc(N/N=C/c4ccc(-c5cn6ccccc6[n+]5C)cc4)n3)cc2)cn2ccccc21`, the growth inhibition in test [1] (setting [7]) was 99% (active); in test [1] (setting [8]) it was 99% (active); in test [1] (at 50.0 µM), 99.3% (active); in test [2] (setting [7]) it was 100% (active); in test [2] (setting [8]), 99% (active); in test [2] (at 50.0 µM), 99.5% (active). Further, the growth inhibition is 99% (active) in test [3] (setting [7]); 99% (active) in test [3] (setting [8]); 99.2% (active) in test [3] (at 50.0 µM); 98% (active) in test [4] (setting [7]); 99% (active) in test [4] (setting [8]); 99.3% (active) in test [4] (at 50.0 µM). In addition, the growth inhibition in test [5] (setting [7]) was 99% (active); in test [5] (setting [8]), 99% (active); in test [5] (at 50.0 µM), 99.4% (active); in test [6] (setting [7]) it was 99% (active); in test [6] (setting [8]), 99% (active); in test [6] (at 50.0 µM) it was 99.2% (active).
For `O=[N+]([O-])/C(C(Cl)=C(Cl)Cl)=C(/Cl)SCc1ccccc1`, the growth inhibition in test [1] (setting [7]) was 100% (active); in test [1] (setting [8]), 99% (active); in test [1] (at 50.0 µM) it was 89.8% (active); in test [2] (setting [7]) it was 100% (active); in test [2] (setting [8]) it was 99% (active); in test [2] (at 50.0 µM) it was 93.4% (active). Further, the growth inhibition is 99% (active) in test [3] (setting [7]); 99% (active) in test [3] (setting [8]); 90.1% (active) in test [3] (at 50.0 µM); 99% (active) in test [4] (setting [7]); 99% (active) in test [4] (setting [8]); 91.5% (active) in test [4] (at 50.0 µM). Also, the growth inhibition in test [5] (setting [7]) is 99% (active); in test [5] (setting [8]), 99% (active); in test [5] (at 50.0 µM) it was 91.5% (active); in test [6] (setting [7]), 99% (active); in test [6] (setting [8]) it was 99% (active); in test [6] (at 50.0 µM), 86.2% (active).
Regarding `C/C=C/C/C=C/CCC(=O)C1OC1C(N)=O` (configuration not stated), the growth inhibition in test [1] (setting [7]) is 98% (active); in test [1] (setting [8]) it was 99% (active); in test [1] (at 50.0 µM), 92.3% (active); in test [2] (setting [7]) it was 99% (active); in test [2] (setting [8]) it was 99% (active); in test [2] (at 50.0 µM) it was 93.3% (active). The growth inhibition in test [3] (setting [7]) is 99% (active); in test [3] (setting [8]), 99% (active); in test [3] (at 50.0 µM), 93.3% (active); in test [4] (setting [7]), 98% (active); in test [4] (setting [8]), 99% (active); in test [4] (at 50.0 µM) it was 91.4% (active). Moreover, the growth inhibition is 99% (active) in test [5] (setting [7]); 98% (active) in test [5] (setting [8]); 91.8% (active) in test [5] (at 50.0 µM); 99% (active) in test [6] (setting [7]); 99% (active) in test [6] (setting [8]); 91.8% (active) in test [6] (at 50.0 µM).
For `Cn1c(=S)c2[nH]c(SCc3ccncc3)nc2n(C)c1=O`, the growth inhibition was -2% in test [1] (setting [7]); 7% in test [1] (setting [8]); 47.2% in test [1] (at 50.0 µM); 0% in test [2] (setting [7]); -1% in test [2] (setting [8]); 59% in test [2] (at 50.0 µM). Further, the growth inhibition in test [3] (setting [7]) was -2%; in test [3] (setting [8]), 53%; in test [3] (at 50.0 µM) it was 64%; in test [4] (setting [7]) it was -3%; in test [4] (setting [8]), -12%; in test [4] (at 50.0 µM) it was 17.8%. Besides, the growth inhibition was -9% in test [5] (setting [7]); 2% in test [5] (setting [8]); 56.4% in test [5] (at 50.0 µM); -19% in test [6] (setting [7]); -6% in test [6] (setting [8]); 78.1% (active) in test [6] (at 50.0 µM).
Turning to `CCOC(=O)C(C)(C)C`, the growth inhibition was 0% in test [1] (setting [7]); 29% in test [1] (setting [8]); 15.8% in test [1] (at 50.0 µM); 3% in test [2] (setting [7]); 16% in test [2] (setting [8]); -8.2% in test [2] (at 50.0 µM). The growth inhibition in test [3] (setting [7]) was 2%; in test [3] (setting [8]) it was 12%; in test [3] (at 50.0 µM) it was 14.4%; in test [4] (setting [7]), 0%; in test [4] (setting [8]), 11%; in test [4] (at 50.0 µM), 25.6%. Also, the growth inhibition in test [5] (setting [7]) was 2%; in test [5] (setting [8]), 29%; in test [5] (at 50.0 µM), 73% (active); in test [6] (setting [7]), 3%; in test [6] (setting [8]) it was 16%; in test [6] (at 50.0 µM), 23.3%.
On to `CS(=O)(=O)OCCN(CCOS(C)(=O)=O)c1ccc(C=Nc2ccc(-c3csc(-c4ccc(Br)cc4)n3)cc2)cc1`, for which the growth inhibition is 33% in test [1] (setting [7]); 95% (active) in test [1] (setting [8]); 94% (active) in test [1] (at 50.0 µM); 43% in test [2] (setting [7]); 96% (active) in test [2] (setting [8]); 97.2% (active) in test [2] (at 50.0 µM). The growth inhibition in test [3] (setting [7]) was 18%; in test [3] (setting [8]), 90% (active); in test [3] (at 50.0 µM), 94.2% (active); in test [4] (setting [7]) it was 19%; in test [4] (setting [8]), 92% (active); in test [4] (at 50.0 µM), 81.2% (active). Also, the growth inhibition is -4% in test [5] (setting [7]); 90% (active) in test [5] (setting [8]); 74.8% (active) in test [5] (at 50.0 µM); 60% in test [6] (setting [7]); 96% (active) in test [6] (setting [8]); 96% (active) in test [6] (at 50.0 µM).
Regarding `CC(=O)OCCCCCCCCCCCCCCO`, the growth inhibition in test [1] (setting [7]) was -1%; in test [1] (setting [8]) it was 98% (active); in test [1] (at 50.0 µM), 50%; in test [2] (setting [7]) it was 0%; in test [2] (setting [8]), 99% (active); in test [2] (at 50.0 µM), -15.1%. Moreover, the growth inhibition in test [3] (setting [7]) was -4%; in test [3] (setting [8]), 99% (active); in test [3] (at 50.0 µM) it was -1.2%; in test [4] (setting [7]) it was -3%; in test [4] (setting [8]) it was 98% (active); in test [4] (at 50.0 µM), -33.1%. The growth inhibition in test [5] (setting [7]) was 1%; in test [5] (setting [8]) it was 99% (active); in test [5] (at 50.0 µM) it was 43%; in test [6] (setting [7]), -2%; in test [6] (setting [8]) it was 98% (active); in test [6] (at 50.0 µM), 4.25%.
On to `CCOC(=O)c1ccc(O)c(C=O)c1`, for which the growth inhibition in test [1] (setting [7]) was -103%; in test [1] (setting [8]), 90% (active); in test [1] (at 50.0 µM) it was 99.2% (active); in test [2] (setting [7]) it was -29%; in test [2] (setting [8]), 98% (active); in test [2] (at 50.0 µM), 99.6% (active). In addition, the growth inhibition is -35% in test [3] (setting [7]); 98% (active) in test [3] (setting [8]); 99.3% (active) in test [3] (at 50.0 µM); -28% in test [4] (setting [7]); 98% (active) in test [4] (setting [8]); 99% (active) in test [4] (at 50.0 µM). Also, the growth inhibition in test [5] (setting [7]) is -49%; in test [5] (setting [8]) it was 98% (active); in test [5] (at 50.0 µM), 98.6% (active); in test [6] (setting [7]) it was -83%; in test [6] (setting [8]), 98% (active); in test [6] (at 50.0 µM), 99.5% (active).
